In assay [1] the test system is DLD1. Kind of assay: cell viability (CellTiter-Glo) relative to plate median (fraction of plate median); higher = more viable cells. The note with it: 5 µM; treatment time 24 h; reporter: 7TFP. A digest of the protocol:
(§1)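 For this screen, colorectal cancer cell lines carrying stable lentiviral TCF/Wnt firefly luciferase reporters, either 7TFP or TCF4/Wnt, were seeded into 384-well plates. A day's wait of 24 h preceded addition of library compounds at a final 5 µM, which stayed on the cells for 24 h. Firefly luciferase or CellTiterGlo luminescence, read on parallel plates, was normalised to the plate median per well, and the reported value is the mean of two independent replicates.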
For orientation: Cellular ATP, detected with luciferase, serves as a proxy for viable cell number.

A further assay concerns HCT116. The assay is described as above. As to conditions: 5 µM; treatment time 24 h; reporter: TCF4/Wnt. A digest of the protocol:
as §1

Assay [2] concerns SW480. The assay is described as above. The note with it: 5 µM; treatment time 24 h; reporter: 7TFP. A digest of the protocol:
as §1

Assay [3] concerns DLD1. In words: TCF/Wnt firefly luciferase reporter signal relative to plate median (fraction of plate median); higher = higher Wnt reporter signal. The note with it: 5 µM; treatment time 24 h; reporter: 7TFP. A digest of the protocol:
as §1
On the technique in general: A reporter such as luciferase makes a cellular process visible.

Assay [4] concerns SW480. The assay is described as above. As to conditions: 5 µM; treatment time 24 h; reporter: 7TFP. A digest of the protocol: as §1

± gives the standard deviation of the averaged measurements.

We go through 13 molecules from the supplement of paper PMC6522484.

With `CC1(C)O[C@@H]2[C@@H](CO[C@@]3(COS(N)(=O)=O)OC(C)(C)O[C@@H]23)O1`, the values for the cell viability in the assay on DLD1 [1], in the assay with HCT116 and with SW480 [2] were 0.925 ± 0.042, 1.04 ± 0.014 and 1.03 ± 0.052, respectively. The figures for the “TCF/Wnt firefly luciferase reporter signal” value in the assay on DLD1 [3] and in the assay on SW480 [4] were 1.12 ± 0.11 and 0.845 ± 0.12, respectively.

Regarding `COc1cc(O)c(C(=O)c2ccccc2)cc1O`, the cell viability came out at 0.889 ± 0.07 in the assay on DLD1 [1], 0.84 ± 0.17 in the assay with HCT116 and 1.07 ± 0.15 in the assay on SW480 [2]. Besides, the “TCF/Wnt firefly luciferase reporter signal” value was found to be 0.891 ± 0.28 with DLD1 [3] and 0.845 ± 0.12 with SW480 [4].

Regarding `N[C@@H](C(=O)O)[C@@H](O)[C@H](O)[C@H](O)CO`, the cell viability in the assay with DLD1 [1] stood at 0.989 ± 0.073; in the assay on HCT116 it was 0.95 ± 0.021; in the assay with SW480 [2], 1.01 ± 0.02. Also, the “TCF/Wnt firefly luciferase reporter signal” value with DLD1 [3] worked out at 1 ± 0.14; in the assay with SW480 [4], 0.996 ± 0.034.

For the molecule `COc1ccc(-c2c(O)c3c(OC)c4c(cc3oc2=O)OC(C)(C)C=C4)cc1`, the cell viability in the assay on DLD1 [1] turned out to be 1.01; in the assay on HCT116, 0.968 ± 0.088; with SW480 [2], 0.9495 ± 0.0092. Besides, the figures for the “TCF/Wnt firefly luciferase reporter signal” value in the assay on DLD1 [3] and with SW480 [4] were 1.07 ± 0.014 and 1.07 ± 0.035, respectively.

With `Cc1c(NC(=O)c2cccnc2)c(=O)n(-c2ccccc2)n1C`, the cell viability in the assay with DLD1 [1] is 1.01; in the assay with HCT116, 1.1 ± 0.042; in the assay with SW480 [2] it was 0.981 ± 0.015. For the same molecule, the results for the “TCF/Wnt firefly luciferase reporter signal” value in the assay on DLD1 [3] and in the assay on SW480 [4] were 1.06 ± 0.17 and 1 ± 0.037, respectively.

As for `CO[C@H]1C=C[C@@]23c4cc5c(cc4CN(C[C@@H]2O)[C@H]3C1)OCO5`, the cell viability in the assay with DLD1 [1] is 0.864 ± 0.075; in the assay with HCT116, 0.847 ± 0.069; in the assay on SW480 [2], 0.862 ± 0.035. In addition, the “TCF/Wnt firefly luciferase reporter signal” value in the assay with DLD1 [3] was 0.857 ± 0.057; with SW480 [4], 0.901 ± 0.18.

With `COc1cc(CO)cc2c1C(=O)c1c(O)cc(O)cc1C2=O` [Carviolin], the cell viability in the assay on DLD1 [1] was 0.883 ± 0.19; in the assay with HCT116, 0.93 ± 0.018; in the assay with SW480 [2], 0.99 ± 0.0014. Moreover, the “TCF/Wnt firefly luciferase reporter signal” value was 0.811 ± 0.1 in the assay on DLD1 [3] and 0.963 ± 0.044 with SW480 [4].

`CN(C)CCOC(=O)C(c1ccccc1)C1(O)CCCC1` (stereo not given): the cell viability in the assay with DLD1 [1] was determined as 0.986 ± 0.0014; with HCT116, 1.07 ± 0.099; with SW480 [2], 1 ± 0.013. In addition, the results for the “TCF/Wnt firefly luciferase reporter signal” value in the assay on DLD1 [3] and in the assay with SW480 [4] were 1.12 ± 0.12 and 1.05 ± 0.12, respectively.

As for `C/C=C/C=C/C1C=CC2CC(C)CCC2C1(C)/C(O)=C1/C(=O)NC(C(C)O)C1=O` (stereo not given) [Altersetin], the results for the cell viability with DLD1 [1], in the assay with HCT116 and in the assay with SW480 [2] were 1 ± 0.023, 0.974 ± 0.018 and 1 ± 0.011, respectively. The “TCF/Wnt firefly luciferase reporter signal” value in the assay on DLD1 [3] came to 1 ± 0.043; in the assay with SW480 [4], 0.923 ± 0.052.

Regarding `Nc1ccc(S(=O)(=O)Nc2ccccn2)cc1`, the cell viability came to 0.971 ± 0.11 in the assay on DLD1 [1], 0.949 ± 0.067 in the assay on HCT116 and 0.981 ± 0.055 with SW480 [2]. For the same molecule, the “TCF/Wnt firefly luciferase reporter signal” value came out at 1.12 ± 0.028 in the assay on DLD1 [3] and 0.915 ± 0.076 in the assay with SW480 [4].

In the case of `Nc1nc2c(ncn2COCCO)c(=O)[nH]1`, the values for the cell viability in the assay on DLD1 [1], with HCT116 and in the assay on SW480 [2] were 1 ± 0.11, 1.01 ± 0.034 and 0.955 ± 0.078, respectively. For the same molecule, the “TCF/Wnt firefly luciferase reporter signal” value in the assay on DLD1 [3] was 0.991 ± 0.056; with SW480 [4] it was 0.973 ± 0.053.

For the molecule `C=C1C(=O)O[C@@H]2C[C@@]3(C)CCC[C@H](C)C3=C[C@H]12`, the cell viability came out at 1.01 ± 0.02 with DLD1 [1], 0.875 ± 0.027 in the assay with HCT116 and 0.96 ± 0.0057 with SW480 [2]. For the same molecule, the figures for the “TCF/Wnt firefly luciferase reporter signal” value in the assay on DLD1 [3] and in the assay on SW480 [4] were 0.985 ± 0.0057 and 1.03 ± 0.067, respectively.

With `O=C1CN(/N=C/c2ccc([N+](=O)[O-])o2)C(=O)N1`, the cell viability in the assay on DLD1 [1] came out at 1.03 ± 0.11; with HCT116, 1.02 ± 0.037; in the assay on SW480 [2], 0.949. In addition, the “TCF/Wnt firefly luciferase reporter signal” value is 0.954 ± 0.043 in the assay with DLD1 [3] and 0.995 ± 0.12 in the assay with SW480 [4].
